Reference: PubChem BioAssay AID624483 (NMMLSC, 2012)
Among all 360,000 compounds or so, about 11,000 (3.1%) were called active. Inconclusive results (about 2%) are left out. The sample holds actives, similar compounds and a random draw of the others, so the mix is not that of the screen. A number with no mark means an inactive call. Rule as the data show it: active = fluorescence intensity above about 16000; inconclusive = no clear call, values can overlap the other calls; inactive = below that.

Test: compound fluorescence in toxin protease inhibitor counterscreen, primary screen, artefact control for toxin protease inhibitor project, biochemical, multiplex microsphere, HTS (AID 624483)
Conditions: compound autofluorescence counterscreen, microsphere flow cytometry; hits give high values
For `Cc1ccc(NC(=O)C2(N3CCC3=O)CCCCC2)cc1`, the fluorescence intensity was 2510.
In the case of `CCOc1cccc(=O)c2c(C)n(CC3CCCO3)c(C)c12` (stereo not given), the fluorescence intensity is reported as 22100 (active).
In the case of `CCc1c(O)nc(SCC(=O)Nc2ccccc2)n(C(C)CC)c1=O` (stereo not given), the fluorescence intensity is reported as 9640.
With `CCOc1ccc(NC(=O)N(CCC(C)C)C(C)c2ccco2)cc1` (stereo not given) the fluorescence intensity was 2150.
Compound `CN(Cc1ccccc1)C(=O)[C@@H]1CCCN1C(=O)[C@@H]1CCCN1C(=O)c1c(F)cccc1F` has a fluorescence intensity of 5720.
In the case of `CCOc1ccc(-n2c(SCC(N)=O)nnc2-c2ccco2)cc1`, the fluorescence intensity is reported as 3680.
For `CC(OC(=O)c1ccccc1OCc1ccc(Cl)cc1)C(N)=O` (stereo not given), the fluorescence intensity was 4810.
In the case of `OCc1nc(CO)n(Cc2ccccc2)n1`, the fluorescence intensity is reported as 20000 (active).
Work on `CC1(C(=O)NS(=O)(=O)Cc2cccc(Cl)c2)CCN1C(=O)Cc1ccc(Cl)cc1Cl` (stereo not given) yielded a fluorescence intensity of 3610.
Compound `CCOC(=O)CSc1nc2c(c(=O)n(Cc3ccccc3Cl)c(=O)n2C)n1C` has a fluorescence intensity of 4690.
In the case of `Cc1cc(C)c(S(=O)(=O)NCC2CCC(C(=O)NCc3ccc4c(c3)OCO4)CC2)c(C)c1` (stereo not given), the fluorescence intensity is reported as 8390.
Compound `O=C(COC(=O)CNC(=O)c1ccco1)Nc1ccc(F)cc1` has a fluorescence intensity of 3560.
For `COc1ccccc1NC(=O)c1c(Br)cnn1C`, the fluorescence intensity was 2020.
For `CC(=O)Nc1cc(-c2ccc(N3CCN(C)CC3)cc2)cn2c(-c3ccc(F)cc3)cnc12`, the fluorescence intensity was 3850.
For `Cc1cc2oc3ccc(NCCC4CCCN4C)cc3c(=O)c2cc1C` (stereo not given), the fluorescence intensity was 5120.
Compound `COc1ccc(CC(N)c2csc(NC(=O)NC(c3ccccc3)c3ccccc3)n2)cc1` (stereo not given) has a fluorescence intensity of 3610.
Work on `C=CC[C@@H](Cc1ccc(F)cc1)C(=O)OC[C@H]1CCCN1C(=O)[C@H](CC=C)CC(=O)N(CCO)Cc1ccccc1` yielded a fluorescence intensity of 3800.
With `CC(C)C[C@@H](COCc1ccc(Cl)cc1)N1CCN(C(=O)c2ccc(Cl)cc2Cl)CCC1=O` the fluorescence intensity was 4700.
In the case of `CC(C)Oc1ccc(/C=N/NC(=O)c2nnn(-c3nonc3N)c2CN(C)C2CCCCC2)cc1`, the fluorescence intensity is reported as 6000.
`CC(C)(C)C1CCC(=O)N2CCC[C@]2(c2ccccc2)C1` (stereo not given in full) gave a fluorescence intensity of 5900.
With `CC(C)Cn1cnc2c1c(=O)n(CC(O)c1ccccc1)c(=O)n2CC(C)C` (stereo not given) the fluorescence intensity was 16100 (active).
In the case of `CC1CCCN(C(=O)Cn2c(=O)oc3ccccc32)C1` (stereo not given), the fluorescence intensity is reported as 3850.
Compound `CCc1nc2c(OCCOc3ccccc3)cccn2c1N(C)C(=O)c1ccc(OC)cc1` has a fluorescence intensity of 3960.
`CN(C)c1nccc(NCc2ccccc2)c1C#N` showed a fluorescence intensity of 2510.
For `CC(=O)c1cc(NC(=O)c2ccccc2)c(=O)oc1/C=C/N(C)C`, the fluorescence intensity was 24500 (active).
`COc1cccc(N(CC(=O)NC2CCCC2)C(=O)Cn2nnc(-c3ccc(C)o3)n2)c1` gave a fluorescence intensity of 5040.
`CN(C)CCCOc1ccc(-c2ccc3nccn3c2)cn1` showed a fluorescence intensity of 3380.
In the case of `FC(F)(F)c1nnc2c3ccccc3c(Cl)nn12`, the fluorescence intensity is reported as 3190.
`CC(=O)c1cccc(-c2cnc3c(NC=O)cc(-c4cccc(C(=O)N(C)C)c4)cn23)c1` showed a fluorescence intensity of 4000.
`O=C(Nc1nnc(Cc2ccccc2)s1)c1cnccn1` gave a fluorescence intensity of 3990.
In the case of `COC(=O)C1C(=O)NCC1c1ccc(C)cc1` (stereo not given), the fluorescence intensity is reported as 15900.
In the case of `CC1(C)CC(=O)C=C(NC2CC(C)(C)NC(C)(C)C2)C1`, the fluorescence intensity is reported as 11500.
For `Cn1c2ccccc2n2c(=O)c(=O)n(CC(=O)c3ccc(F)cc3)nc12`, the fluorescence intensity was 8720.
Work on `O=C(NCc1ccccc1Cl)c1csc([C@@H]2O[C@H](CO)[C@@H](O)[C@H]2O)n1` yielded a fluorescence intensity of 3690.
`COc1ccc(S(=O)(=O)N2CCCCCC2)cc1NC(=O)Cc1ccc(OC)c(OC)c1` gave a fluorescence intensity of 3920.
With `COc1ccccc1NC(=O)CSc1nc2sc(C)c(C)c2c(=O)n1Cc1ccco1` the fluorescence intensity was 22300 (active).
`CCc1nc2c(OCc3ccc(F)c(F)c3)cccn2c1N(C)C(=O)c1ccco1` gave a fluorescence intensity of 3900.
`COCCn1c(SCc2nc3cc(OC)c(OC)cc3c(=O)[nH]2)nnc1-c1ccncc1` showed a fluorescence intensity of 3550.
In the case of `CCOC(=O)Cn1c2c(c(-c3ccccc3OC)cc1=O)CCCC2`, the fluorescence intensity is reported as 23500 (active).
For `Nc1[nH]c(C(=O)c2ccccc2)c(-c2ccc(Br)cc2)c1C(=O)NC1CC1`, the fluorescence intensity was 4400.
With `COc1cccc(C(=O)NNC(=O)/C=C/c2ccccc2)c1` the fluorescence intensity was 6790.
Compound `O=C(CSc1nc2ccccc2o1)N1CCN(c2ccccc2)CC1` has a fluorescence intensity of 2560.
In the case of `CCc1ccc(-c2nnn(Cc3nc4ccccc4s3)n2)cc1`, the fluorescence intensity is reported as 22800 (active).
For `Cc1noc(C)c1C(=O)NCCc1ccc(S(N)(=O)=O)cc1`, the fluorescence intensity was 4000.
With `COCCn1nnnc1CN1CCC(NC(=O)Nc2cccc(OC)c2)CC1` the fluorescence intensity was 24600 (active).
Compound `Cc1cccc(N)c1SC1CCCCC1O` (stereo not given) has a fluorescence intensity of 2470.
`CC(=O)OCC(C)n1c(=O)c2ccccc2n1C(C)=O` (stereo not given) showed a fluorescence intensity of 6200.
For `CCCS(=O)(=O)NC(=O)C1(C)CCCN(C(=O)c2cccs2)C1` (stereo not given), the fluorescence intensity was 3930.
With `Cc1ccc(N(CC(=O)Nc2cccc(N(C)S(C)(=O)=O)c2)S(C)(=O)=O)cc1` the fluorescence intensity was 24500 (active).
For `COC(=O)C1C(=O)NCC1c1ccc(OC)cc1` (stereo not given), the fluorescence intensity was 17100 (active).
In the case of `CCCN(CCC)CCNC(=O)c1cc2c(C)nc3ccccc3c2o1`, the fluorescence intensity is reported as 23700 (active).
For `Cn1c(C(=O)NCCCN2CCCCC2)cc2sccc21`, the fluorescence intensity was 8510.
Work on `Cc1cccc(NC(=O)C2CCN(S(=O)(=O)c3cccc4cccnc34)CC2)c1` yielded a fluorescence intensity of 5170.
In the case of `CCOc1cccc(-c2nn3c(-c4ccccn4)nnc3s2)c1`, the fluorescence intensity is reported as 16800 (active).
Compound `C=CCc1cccc2cc(C(=O)NC3CCCC3)c(=O)oc12` has a fluorescence intensity of 2230.
In the case of `C#CCSc1nnc(-c2sc3ccccc3c2Cl)o1`, the fluorescence intensity is reported as 19600 (active).
For `COc1ccc(Cl)cc1NC(=O)CN(C)C(=O)c1ccc2n[nH]nc2c1`, the fluorescence intensity was 7700.
With `Cc1ccc(S(=O)(=O)/N=S(\C)C(C)C)cc1` (stereo not given) the fluorescence intensity was 2730.
Work on `COc1ccccc1CC1(C)C(=O)Nc2ccc(OC(F)(F)F)cc21` (stereo not given) yielded a fluorescence intensity of 3460.
Compound `COCCNC(=O)C(c1ccc(C)cc1)N(C(=O)CCC(=O)Nc1ccccn1)c1cccc(C)c1` (stereo not given) has a fluorescence intensity of 4510.
